From PubChem BioAssay AID463173 (ICCB-Longwood Screening Facility, Harvard Medical School, 2010)
In all, about 52,000 compounds went through this assay and about 4,300 (8.3%) were called active. The sample holds actives, similar compounds and a random draw of the others, so the mix is not that of the screen. No stated cut-off is given here; in the data, active means survival mostly below about 52% (no sharp cut-off); inactive means mostly above about 56%.

What follows are molecules tested on DeltatarO mutant (assay: S. aureus survival, RN4220 and DeltatarO strains – OD600, teichoic acid synthesis inhibitors, primary screen (AID 463173)). Conditions: S. aureus RN4220 wild type/DeltatarO growth, OD600, 18 h, hits give low values, screened at 18.75 µg/mL (by protocol).
In the case of `COC(=O)c1c(NC(=O)c2ccc(OC)cc2OC)sc2c1CCCCC2`, the survival is reported as 47% (inactive).
In the case of `CCOC(=O)c1ccc(NS(=O)(=O)c2ccc3c(c2)OCCO3)cc1`, the survival is reported as 74% (inactive).
In the case of `COc1ccc(NC(=O)c2ccc(-c3cccc(Cl)c3C)o2)cc1`, the survival is reported as 16% (active).
For `CC1=C(C(=O)Nc2ccccc2)C(c2ccccc2Cl)n2ncc(C(=O)Nc3cccc(C)c3)c2N1` (stereo unspecified), the survival was 88% (inactive).
For `CCN(C(=O)CCS(=O)(=O)c1cccc2nsnc12)c1cccc(C)c1`, the survival was 74% (inactive).
With `Cc1cc(C)cc(NC(=O)c2oc3ccc4c(c3c2C)C(=O)CC(C)(C)O4)c1` the survival was 89% (inactive).
In the case of `O=C(Nc1sc2c(c1C(=O)NCC1CCCO1)CCC2)c1cc(=O)c2cc(Cl)ccc2o1` (stereo unspecified), the survival is reported as 43% (active).
`Cc1cc2nc(-c3ccc(OCc4ccccc4F)cc3)cc(C(F)(F)F)n2n1` was tested, and the survival was 45% (active).
`O=C(Nc1cc(C(F)(F)F)ccc1Cl)c1cc(-c2ccc3c(c2)OCCO3)on1` was tested, and the survival was 116% (inactive).
`CCc1ccc(S(=O)(=O)c2nnn3c2nc(NCCNC(C)=O)c2cc(Cl)ccc23)cc1` was tested, and the survival was 74% (inactive).
With `O=C(CCCCn1c(=O)c2ccccc2n(CC(=O)Nc2ccc(F)cc2F)c1=O)NCc1ccccc1Cl` the survival was 100% (inactive).
In the case of `CCOC(=O)c1cc(-c2ccc(OC)cc2)n(CCC(=O)NC2CCCCC2)c1C`, the survival is reported as 115% (inactive).
For `Cn1nnnc1SCCCNCc1cc(Cl)ccc1OCc1ccccc1`, the survival was 72% (inactive).
In the case of `CCN(CC)S(=O)(=O)c1ccc(-n2cnnn2)c(C)c1`, the survival is reported as 111% (inactive).
For `Cc1ccc(-c2noc(CCC(=O)N(C)c3ccccc3F)n2)cc1`, the survival was 38% (active).
With `COc1ccc(Nc2cc(C(=O)NCc3cccs3)c3ccccc3n2)cc1` the survival was 131% (inactive).
`CCc1ccc(C2NC(=O)c3[nH]nc(-c4cccc(OC)c4)c32)cc1` (stereo unspecified) was tested, and the survival was 54% (inactive).
In the case of `CCN(CC)CCNC(=O)c1sc2nc(C)cc(C)c2c1-n1cccc1`, the survival is reported as 86% (inactive).
In the case of `COc1ccc(NC(=O)Cn2ncc3c(C)n(Cc4cccc(Cl)c4)c(C)c3c2=O)cc1`, the survival is reported as 92% (inactive).
For `COc1cc(NC(=O)c2cc3cc4ccc(C)cc4nc3o2)cc(OC)c1OC`, the survival was 89% (inactive).
With `CCOC(=O)c1cccc(NC(=O)c2cn(-c3cccc(OC)c3)c(=O)c3ccccc23)c1` the survival was 60% (inactive).
`COc1ccc(C)cc1NC(=O)Nc1cc(C(=O)NCc2ccc(C)cc2)ccc1N1CCCC1` was tested, and the survival was 82% (inactive).
`CCc1ccccc1NC(=O)Cn1nc(-c2cc(C)ccc2C)c2c(c1=O)CCCC2` was tested, and the survival was 41% (active).
In the case of `CCCN1C2CCCC1CC(NC(=O)NC1CCCCC1)C2` (stereo unspecified), the survival is reported as 59% (inactive).
For `COc1cc(NC(=O)CC2C(=O)N(c3ccc(Cl)cc3)C(=O)N2Cc2cccs2)cc(OC)c1` (stereo unspecified), the survival was 85% (inactive).
With `Cc1ccccc1CN1C(=O)c2ccccc2Sc2ccc(C(=O)NC3CCCCC3)cc21` the survival was 71% (inactive).
With `CCC(C)NC(=O)C1CCN(C(=O)c2ccc(-n3ccc4ccccc43)s2)CC1` (stereo unspecified) the survival was 81% (inactive).
`Cc1cccn2c(=O)c3cc(C#N)c(=O)n(-c4nnc(SCc5ccccc5F)s4)c3nc12` was tested, and the survival was 70% (inactive).
In the case of `COc1ccc(-c2nc3ccccc3o2)cc1NC(=O)c1ccc(-c2ccc(Br)cc2)o1`, the survival is reported as 43% (active).
`Cc1ccc(OCC(=O)OCc2cc(=O)n3nc(C4CCCCC4)sc3n2)cc1` was tested, and the survival was 120% (inactive).
In the case of `CCOc1ccc(-n2c(C)nc3cc(C(=O)NCCC4=CCCCC4)ccc32)cc1`, the survival is reported as -4% (active).
With `Cc1oc2ncn(CC(C)C)c(=O)c2c1C(=O)NCCCN(Cc1ccccc1)C(C)C` the survival was 117% (inactive).
`COc1cccc(CNS(=O)(=O)c2cc3[nH]c(=O)c(=O)[nH]c3cc2C)c1` was tested, and the survival was 67% (inactive).
`CCOC(=O)COc1ccc(C)cc1C(=O)c1ccn2nc(-c3ccc(F)cc3)cc2n1` was tested, and the survival was 69% (inactive).
In the case of `CCCc1cc(=O)oc2cc(C)c3c(C(C)(C)C)coc3c12`, the survival is reported as 88% (inactive).
With `N#CC(C#N)=C(C(C#N)=C1Nc2ccccc2N1)c1ccccc1F` the survival was 59% (inactive).
With `COc1ccc(-c2onc(C)c2C)cc1S(=O)(=O)N1CCN(c2ccc(Cl)cc2)CC1` the survival was 64% (inactive).
`COc1ccc2nc(-c3ccc(N)cc3)[nH]c2c1` was tested, and the survival was 58% (inactive).
For `Cn1c(=O)n(C)c2cc(N3CCCCC3)c(NC(=O)c3ccc(Cl)cc3)cc21`, the survival was 74% (inactive).
`Cc1ccc2c(CC(=O)Nc3c(C(=O)c4ccc(C)c(F)c4)oc4ccccc34)coc2c1` was tested, and the survival was 96% (inactive).
For `CCCCC(=O)Nc1cc(-c2nc3ccccc3o2)ccc1OC`, the survival was 7% (active).
`O=C(Nc1ccc2c(c1)N(C1CCCC1)C(=O)c1ccccc1S2)c1ccc(F)cc1` was tested, and the survival was 66% (inactive).
In the case of `Cn1c(=O)c(=O)n(C)c2cc(N3CCCC3)c(NC(=O)c3ccccc3Cl)cc21`, the survival is reported as 90% (inactive).
For `COc1ccccc1N1CCN(C(=O)CSc2nc3ccccc3nc2Cc2ccc(F)cc2)CC1`, the survival was 95% (inactive).
In the case of `C#CCn1cc(/C=C(/C#N)C(=O)Nc2ccccc2)c2ccccc21`, the survival is reported as 54% (inactive).
For `CCCCc1nc2ccccc2n2c(-c3ccc(OC)cc3)c3c(=O)n(C)c(=O)n(C)c3c12`, the survival was 49% (inactive).
In the case of `CCOC(=O)c1ccc(NS(=O)(=O)c2ccc3c(c2)CCN3C(=O)CC)cc1`, the survival is reported as 79% (inactive).
For `CN(C)c1ccc(CNC(=O)C2CCN(S(=O)(=O)c3cn(C)cn3)CC2)cc1`, the survival was 0% (active).
For `CCOC(=O)c1cnc2c(OC)cccc2c1Nc1cccc(O)c1`, the survival was 61% (inactive).
In the case of `CCSc1ncc(Cl)c(C(=O)Nc2nnc(CC)s2)n1`, the survival is reported as 72% (inactive).
`COc1cc(OC)c(NC(=O)N2CCSc3ccccc32)cc1Cl` was tested, and the survival was 74% (inactive).
In the case of `CC1CCN(S(=O)(=O)c2ccc(C(=O)Nc3nc4ccc(F)cc4s3)cc2)CC1`, the survival is reported as 46% (active).
With `O=C(Cn1c(=O)c2ccccc2n(CC(=O)Nc2ccc(F)cc2F)c1=O)NCCc1ccccc1` the survival was 81% (inactive).
For `CCCCCOC(=O)c1ccc(Nc2nc(C(=O)OCC)nc3ccccc23)cc1`, the survival was 60% (inactive).
With `COCCn1c(C)cc(O)c(C(c2ccccc2)N2CCN(c3ccccc3)CC2)c1=O` (stereo unspecified) the survival was 49% (inactive).
For `CCC(CC)c1nn2c(=O)cc(COc3ccc(NC(=O)c4cccc(Cl)c4)cc3)nc2s1`, the survival was 79% (inactive).
`COC(=O)c1ccc2c(c1)N(CC(=O)Nc1ccc(C)cc1Cl)C(=O)c1ccccc1S2` was tested, and the survival was 76% (inactive).
In the case of `Cc1nc2sccn2c(=O)c1S(=O)(=O)Nc1ccc(N2CCN(C)CC2)cc1`, the survival is reported as 106% (inactive).
For `CCn1c(SCc2cccc(Br)c2)nnc1-c1nonc1NC(C)=O`, the survival was 108% (inactive).
For `O=C(NCCc1ccc(Cl)cc1)c1ccc2c(c1)N(Cc1ccccc1F)C(=O)c1ccccc1S2(=O)=O`, the survival was 79% (inactive).
`COc1cc(Cl)c(C)cc1Nc1nc2ccccc2c2nnc(C)n12` was tested, and the survival was 124% (inactive).
With `CC1CCCN(C(=O)CSc2c3c(nc4cc(Cl)ccc24)CCCC3)C1` (stereo unspecified) the survival was -5% (active).
With `COc1ccc(-c2noc(-c3ccc(NC4CCCC4)c([N+](=O)[O-])c3)n2)cc1OC` the survival was 55% (inactive).
With `CC(=O)c1ccc(NC(=O)c2cn(-c3ccccc3)nc2-c2ccc(Br)cc2)cc1` the survival was 75% (inactive).
In the case of `CCCCN(Cc1ccco1)C(=O)c1cc2c(s1)-c1c(C)cccc1OC2`, the survival is reported as -2% (active).
For `COc1ccc(-c2noc(CN(C(=O)c3ccccc3Cl)C(C)C)n2)cc1`, the survival was 62% (inactive).
With `Cc1nn(CCC(=O)Nc2cccc(C#N)c2)c(C)c1S(=O)(=O)N1CCC(C)CC1` the survival was 89% (inactive).
In the case of `Nc1ccc(Cc2nc3ccccc3[nH]2)cc1`, the survival is reported as 86% (inactive).
In the case of `CCOc1ccc(N(C)C(CNS(=O)(=O)c2ccccc2)c2ccccc2)cc1` (stereo unspecified), the survival is reported as 87% (inactive).
`COC(=O)c1cnn(-c2ccc(C(=O)Nc3ccc(OC(F)(F)F)cc3)cc2)c1N` was tested, and the survival was 25% (active).
With `CCC(=O)N1c2ccccc2CC1C(=O)NCCN1CCN(c2cccc(Cl)c2)CC1` (stereo unspecified) the survival was 87% (inactive).
`Cc1ccccc1NC(=O)c1sc2nc(-c3ccncc3)ccc2c1N` was tested, and the survival was 39% (inactive).
With `CCOC(=O)c1c(-c2ccccc2)oc2ccc(NS(=O)(=O)c3ccc(C)cc3C)cc12` the survival was 47% (inactive).
For `CCn1c(=O)cc(SCC(=O)NCc2ccc(OC)cc2OC)c2ccccc21`, the survival was 66% (inactive).
For `CCN1C(=O)C2(C(C#N)=C(N)SC(N)=C2C#N)c2ccccc21`, the survival was 2% (active).
`CC1CCc2c(sc(NC(=O)Cc3ccccc3)c2C(=O)Nc2ccc(Cl)cc2)C1` (stereo unspecified) was tested, and the survival was 57% (inactive).
In the case of `Cc1ccc(-c2nc(CS(=O)(=O)CC(=O)NCCc3ccccc3)c(C)o2)cc1`, the survival is reported as 100% (inactive).
`CCC(Cc1ccccc1)NC(=O)CN1C(=O)COc2ccc(S(=O)(=O)N3CCCCCC3)cc21` (stereo unspecified) was tested, and the survival was 113% (inactive).
`O=C(Nc1ccccc1)c1ccncc1` was tested, and the survival was 97% (inactive).
`COc1ccc(CCNC(=O)CCc2c(C)nc3cc(-c4ccc(Cl)cc4)nn3c2C)c(OC)c1` was tested, and the survival was 108% (inactive).
`CCOc1ccc(NC(=O)C2CCC(CNS(=O)(=O)c3ccc4c(c3)CCCC(=O)N4)CC2)cc1` (stereo unspecified) was tested, and the survival was 47% (active).
In the case of `CNc1nc(OCC#N)nc(N2CCCCC2)n1`, the survival is reported as 110% (inactive).
In the case of `CC1CCCCN1CCCNC(=O)c1ccc2c(c1)sc1nc(-c3ccc(F)cc3)cn12` (stereo unspecified), the survival is reported as 29% (active).
In the case of `Cc1ccc(NC(=O)CSCc2cc(=O)c3ccccc3[nH]2)c(C)c1`, the survival is reported as 116% (inactive).
In the case of `CCOC(=O)C1CCCN(C(=O)c2cc3c(=O)n(C)c4ccccc4c3s2)C1` (stereo unspecified), the survival is reported as 44% (active).
With `Cc1sc2c(c1C)c(=O)n(CCc1ccccc1)c(=O)n2Cc1ccc(C(C)(C)C)cc1` the survival was 87% (inactive).
With `Cc1ccc(-c2nnc3ccccc3c2C(=O)Nc2ccc(F)cc2)cc1` the survival was 100% (inactive).
For `C=C(C)c1cccc(C(C)(C)NC(=O)NC2CC(C)(C)NC(C)(C)C2)c1`, the survival was 107% (inactive).
`CCCn1c(=O)sc2cc(NC(=O)c3ccccc3OCC)ccc21` was tested, and the survival was 93% (inactive).
In the case of `Cc1ccccc1C(=O)Nc1ccc(OCc2cc(=O)n3cccc(C)c3n2)cc1`, the survival is reported as 88% (inactive).
For `O=C(Nc1cc2c(cc1C(=O)c1ccccc1Br)OCCO2)c1ccccc1`, the survival was 68% (inactive).
